Results: PubChem BioAssay
“And” between values parts separate entries of the source, which are not always exact repeats. Equal entries are not always repeated. The source made the active and inactive calls.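 How the source made its calls, unless noted: active means compounds whose cell count with miR-34 switched on is under 0.7 times the count with it off; inactive means the rest.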

What was measured:
[1] = viability loss with induced miR-34 in A549 – imaging, A549 dox-inducible miR-34, nuclei and caspase counts, primary screen (AID 1347080); conditions: A549 miR-34 inducible, Hoechst nuclei count, 48 h; further: test concentration not given here
[2] = MELAS cybrid and Rieske KO viability enhancers – cell-based, MELAS cybrids, Rieske KO mouse fibroblasts, CellTiter-Glo, primary screen (AID 1508586;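 active means mean z-score across replicates of 1.96 or higher in either the MELAS or the Rieske mutant cell line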;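 further: test concentration not given here; z relative to plate mean and SD of compound and empty wells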); conditions: low glucose
[3] = galactose survival enhancers in mitochondrial complex I cybrids – cell-based, galactose medium, ATP luminescence, primary screen (AID 1645843;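 active means z-score of at least 1.8 in each of two replicates, scored against plate mean and spread of sample wells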;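 further: positive z means more ATP and so rescue of galactose-driven cybrid death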); conditions: complex I mutant cybrid cells, 72 h, stronger effect = higher value
[4] = stronger effect = lower value, cell number ratio, induced over uninduced
[5] = measured here: relative caspase fold change +Dox/-Dox
[6] = measured here: total cells with miR-34 induction, stronger effect = lower value
[7] = measured here: total cells without miR-34 induction
[8] = MELAS cybrid survival, CellTiter-Glo 48 h, stronger effect = higher value
[9] = Rieske KO mouse fibroblast survival, CellTiter-Glo 72 h

Row | Structure (SMILES) | fold change [1, 4] | fold change [1, 5] | cell count [1, 6] | cell count [1, 7] | z-score [2, 8] | z-score [2, 9] | z-score [3]
1 | O=C(O)c1cccnc1Nc1ccc(Cl)cc1 | 1.17 (inactive) | 0.619 | 5660 | 4840 | -0.775 (inactive) | -0.287 | 0.845 (inactive)
2 | Cc1ncc(-c2cc(C(=O)N(C)Cc3csc(C)n3)c3ccc(F)cc3n2)cn1 | 0.883 (inactive) | 2.05 | 8360 | 9470 | -0.361 (inactive) | -0.299 | -0.38 (inactive)
3 | CC(C)C1=NOC(c2nc(-c3cccc4ccccc34)no2)C1 (centres undefined) | 0.862 (inactive) | 1.54 | 7930 | 9200 | 0.244 (inactive) | 0.252 | 2 (inactive)
4 | CSCCC(NC(C)=O)C(=O)O (centres undefined) | 0.861 (inactive) | 0.784 | 8190 | 9520 | 0.71 (inactive) | -0.087 | 0.53 (inactive)
5 | Cc1nc(C(=O)O)nn1-c1cc(Cl)cc(Cl)c1 | 0.931 (inactive) | 0.603 | 8310 | 8930 | -0.498 (inactive) | -0.479 | 0.61 (inactive)
6 | CCc1nc(NC(=O)N(C)CC2Cc3ccccc3O2)nn1C (centres undefined) | 0.87 (inactive) | 1.41 | 9140 | 10500 | 0.229 (inactive) | -0.335 | -0.515 (inactive)
7 | Cc1nn(C)cc1-c1ccnc(NCC(C)Oc2cccnc2)n1 (centres undefined) | 0.898 (inactive) | 1.28 | 8650 | 9640 | -0.961 (inactive) | 0.57 | -0.525 (inactive)
8 | CC1(C)CC(=O)c2sc(N3CCOCC3)nc2C1 | 0.909 (inactive) | 0.788 | 8160 | 8970 | 0.786 (inactive) | -0.0343 | 0.025 (inactive)
9 | CN1CCN(Cc2ccc3sccc3c2)CC1CCO (centres undefined) | 0.86 (inactive) | 1.5 | 8240 | 9580 | 0.0101 (inactive) | -0.424 | -0.48 (inactive)
10 | CC(=O)NC(CCCN=C(N)N)C(=O)O (centres undefined) | 0.897 (inactive) | 0.717 | 8640 | 9630 | -1.33 (inactive) | -0.192 | 0.785 (inactive)
11 | Cc1cc(C)nc(-c2cnn(CC(=O)Nc3cc(C)nn3-c3ccccn3)c2)n1 | 0.882 (inactive) | 1.32 | 5870 | 6650 | -0.672 (inactive) | -0.181 | -0.415 (inactive)
12 | O=c1[nH]c(=O)c2[nH]cnc2[nH]1 | 0.891 (inactive) | 0.584 | 8870 | 9950 | 0.44 (inactive) | -0.148 | -0.02 (inactive)
13 | CNC(=O)c1ccccc1-c1cccc2ccccc12 | 0.918 (inactive) | 0.701 | 8250 | 8980 | -0.403 (inactive) | -0.242 | -0.535 (inactive)
14 | CN1CCN(Cc2ccc3nonc3c2)CC1CCO (centres undefined) | 0.893 (inactive) | 1.09 | 8970 | 10000 | -0.262 (inactive) | -0.13 | -0.35 (inactive)
15 | CC(=O)Nc1cccc(-c2nn(CC(=O)Nc3cnn(C)n3)c3ccccc23)c1 | 0.885 (inactive) | 1.89 | 8450 | 9550 | -0.345 (inactive) | 0.241 | -0.43 (inactive)
16 | Cc1nc2ccc(CN(C)c3ccc(C(=O)NC(CCC(=O)O)C(=O)O)s3)cc2c(=O)[nH]1 (centres undefined) | 1.21 (inactive) and 1.1 (inactive) | 1.12 and 0.742 | 1780 and 1710 | 1470 and 1560 | -0.603 (inactive) | -0.121 | -1.03 (inactive)
17 | O=C(Nc1ccccc1)c1ccn[nH]1 | 0.856 (inactive) | 0.232 | 7620 | 8910 | -0.292 (inactive) | 0.207 | 0.49 (inactive)
18 | COc1ccc(CN2CCN(c3nccc(-c4cn(C)nc4C)n3)CC2=O)cc1 | 0.778 (inactive) | 1.57 | 4640 | 5960 | 4.51 (active) | 2.53 | -0.37 (inactive)
19 | COc1cccc2ccc(-c3nnc4ccccn34)nc12 | 0.871 (inactive) | 1.83 | 7320 | 8400 | -0.646 (inactive) | 0.957 | -0.595 (inactive)
20 | O=C1CCCc2occ(C(=O)N3CCc4[nH]nc(Cc5ccccc5)c4C3)c21 | 0.979 (inactive) | 0.441 | 9440 | 9640 | -0.275 (inactive) | -0.284 | -0.515 (inactive)
21 | CCCn1cc(-c2ccnc(NC3CCN(Cc4cccnc4)CC3)n2)c(C)n1 | 0.82 (inactive) | 2 | 3430 | 4180 | -0.647 (inactive) | 0.672 | -0.55 (inactive)
22 | CCOc1ccccc1-c1ncnc2sc(C)c(C)c12 | 0.89 (inactive) | 1.57 | 6100 | 6860 | -0.535 (inactive) | 0.672 | 0.07 (inactive)
23 | Nc1[nH]c(=O)[nH]c(=O)c1N | 0.894 (inactive) | 0.315 | 8900 | 9960 | 0.368 (inactive) | 0.648 | 0.84 (inactive)
24 | CN=C(NC)NCc1ccccc1 | 0.917 (inactive) | 0.571 | 9010 | 9830 | 0.186 (inactive) | -0.223 | 0.38 (inactive)

Row | Structure (SMILES) | fold change [1, 4] | fold change [1, 5] | cell count [1, 6] | cell count [1, 7] | z-score [2, 8] | z-score [2, 9] | z-score [3]
25 | CCCCCC(O)C=CC1C(O)CC(=O)C1CCCCCCC(=O)O (centres undefined) | 0.973 (inactive) and 0.918 (inactive) | 0.603 and 0.896 | 9870 and 7520 | 10100 and 8190 | -0.372 (inactive) | 0.491 | 0.865 (inactive)
26 | Cc1nsc(NC(=O)N2CCCCC2c2nc(C(C)C)no2)n1 (centres undefined) | 0.906 (inactive) | 1.98 | 9100 | 10000 | -0.274 (inactive) | -0.381 | -0.525 (inactive)
27 | NC(=O)c1c(NC(=O)C2CC2)sc2c1CCCC2 | 0.825 (inactive) | 0.622 | 7330 | 8890 | -0.327 (inactive) | 0.409 | 0.65 (inactive)
28 | Cc1nsc(NC(=O)N2CCC(C(O)CC(C)C)CC2)n1 (centres undefined) | 0.832 (inactive) | 2.21 | 6540 | 7860 | 0.507 (inactive) | -0.186 | -0.63 (inactive)
29 | NCCC(O)C(=O)NC1CC(N)C(OC2OC(CN)C(O)C(O)C2O)C(O)C1OC1OC(CO)C(O)C(N)C1O (centres undefined) | 0.888 (inactive) | 0.936 | 8210 | 9240 | -1.15 (inactive) | -0.0039 | 0.985 (inactive)
30 | O=c1c2nccnc2ncn1Cc1scnc1-c1ccccc1 | 0.893 (inactive) | 0.515 | 8870 | 9940 | -0.26 (inactive) | -0.294 | -0.445 (inactive)
31 | O=c1c(-c2ccc(O)cc2)coc2cc(OC3OC(CO)C(O)C(O)C3O)ccc12 (centres undefined) | 1.06 (inactive) | 0.687 | 5800 | 5490 | 0.694 (inactive) | -0.345 | 0.515 (inactive)
32 | Cc1nonc1CN(C)c1ncnc2nc[nH]c12 | 0.907 (inactive) | 0.714 | 9230 | 10200 | -0.379 (inactive) | -0.0852 | -0.565 (inactive)
33 | O=C(O)C=Cc1ccccc1O | 0.911 (inactive) | 0.83 | 8740 | 9590 | 0.0698 (inactive) | 0.0548 | 0.245 (inactive)
34 | COc1ccc(CCC(=O)O)cc1OC | 0.922 (inactive) | 0.518 | 8510 | 9240 | -0.767 (inactive) | -0.44 | -0.02 (inactive)
35 | O=C(O)CC(O)CC(O)C=Cc1c(C2CC2)nc2ccccc2c1-c1ccc(F)cc1 (centres undefined) | 0.905 (inactive) and 0.948 (inactive) | 0.849 and 0.847 | 771 and 1550 | 852 and 1630 | 1.33 (inactive) | -0.125 | -1.86 (inactive)
36 | Cc1nc2ccc(-c3ncnc4sccc34)cc2c(=O)[nH]1 | 0.886 (inactive) | 1.29 | 9390 | 10600 | 0.107 (inactive) | 0.235 | -0.465 (inactive)
37 | Nc1nc(NCc2ccncc2)c2cn[nH]c2n1 | 0.931 (inactive) | 0.844 | 8290 | 8900 | -0.45 (inactive) | -0.366 | -0.535 (inactive)
38 | Cc1nc(NC(=O)NCc2cccc(Cl)c2)nn1C | 0.889 (inactive) | 2.08 | 8140 | 9160 | 7.52 (active) | 0.00105 | -0.605 (inactive)
39 | CC(NC(=O)OCc1ccccc1)C(=O)O (centres undefined) | 0.909 (inactive) | 0.337 | 9090 | 10000 | 0.137 (inactive) | 0.148 | 0.185 (inactive)
40 | O=C(O)c1cnc(-c2ccccc2)[nH]1 | 0.939 (inactive) | 0.271 | 8980 | 9570 | -0.137 (inactive) | -0.215 | 0.375 (inactive)
41 | COc1cccc(-c2noc(Cc3ccc4c(c3)OCO4)n2)c1 | 0.929 (inactive) | 1.11 | 9000 | 9680 | 0.523 (inactive) | 0.163 | 2.67 (active)
42 | Cc1cc(C)nc(-c2cnn(CC(=O)Nc3cnn(C)n3)c2)n1 | 0.881 (inactive) | 1.67 | 8470 | 9620 | 0.0131 (inactive) | -0.562 | -0.525 (inactive)
43 | NC(=O)c1cncc(Br)c1 | 0.888 (inactive) | 0.503 | 8870 | 9990 | 0.375 (inactive) | -0.195 | 0.76 (inactive)
44 | COC(=O)CN1CCN(C(=O)Nc2n[nH]c(-c3ccco3)n2)CC1=O | 0.915 (inactive) | 1.4 | 9430 | 10300 | 0.382 (inactive) | 0.531 | 1.98 (inactive)
45 | CCC1C(=O)N(C)CCN1C(=O)Nc1nc(C)ns1 (centres undefined) | 1.02 (inactive) | 1.35 | 8670 | 8510 | -0.0427 (inactive) | -0.105 | -0.49 (inactive)
46 | Cc1ccc(NC(=O)C2CC23CCCCC3)cn1 (centres undefined) | 0.887 (inactive) | 0.564 | 8250 | 9300 | -0.13 (inactive) | -0.332 | -0.27 (inactive)
47 | O=C(O)CSc1nc(-c2cccc(Cl)c2)no1 | 0.912 (inactive) | 0.254 | 8810 | 9660 | 0.659 (inactive) | -0.279 | 0.49 (inactive)
